# sEH act: increases human soluble epoxide hydrolase activity. P34913. activation, % at 2 µM. purified human sEH enzymatic activity, activator screen. AID 717. 91,000 tested, 0.04% active; in the data active = activation above about 37%
# CYP2C9 inh: human CYP2C9 inhibition | P11712 | CYP2C9 Supersomes, luciferin-H conversion, luminescence | inhibition, % at 5 µM | 96,000 tested, 20% active | AID 777;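 active = blocking of liver enzyme CYP2C9 beyond about 50% at 5 µM, limit read from the data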
# sEH inhibitor: soluble epoxide hydrolase (human) inhibition. P34913. recombinant human sEH enzymatic activity assay. inhibition, % at 2 µM. 91,000 tested, 0.34% active. AID 707; in the data active = inhibition above about 80%
# CYP2C19 inhib: inhibitors of human CYP2C19; P33261; CYP2C19 Supersomes, luciferin-H EGE luminescence, 30 min; inhibition, % at 5 µM; 96,000 tested, 21% active; AID 778;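 active = CYP2C19 inhibition above a set limit at 5 µM in the primary screen, cut at about 50% in these data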;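 also: plate controls were negative control wells for no effect and 2.5 mM tranylcypromine positive control for full effect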
# Target sequence (P33261 whole entry, looked up): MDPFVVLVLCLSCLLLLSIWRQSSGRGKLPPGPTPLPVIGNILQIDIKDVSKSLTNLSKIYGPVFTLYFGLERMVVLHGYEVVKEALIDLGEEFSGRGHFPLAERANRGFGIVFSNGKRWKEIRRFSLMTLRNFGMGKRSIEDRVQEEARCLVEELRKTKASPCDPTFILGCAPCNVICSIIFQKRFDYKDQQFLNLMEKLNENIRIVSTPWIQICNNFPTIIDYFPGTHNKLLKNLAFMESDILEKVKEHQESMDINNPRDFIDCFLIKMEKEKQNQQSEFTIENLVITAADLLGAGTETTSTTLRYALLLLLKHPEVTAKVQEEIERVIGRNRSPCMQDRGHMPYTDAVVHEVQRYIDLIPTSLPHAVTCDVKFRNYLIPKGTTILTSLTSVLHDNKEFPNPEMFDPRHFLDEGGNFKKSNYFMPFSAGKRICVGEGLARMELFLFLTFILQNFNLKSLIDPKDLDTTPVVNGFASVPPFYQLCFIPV
# CYP2C19 activ: increases human CYP2C19 enzyme activity; recombinant CYP2C19, luciferin-H EGE luminescence; stronger effect = higher value; 0 = fully inhibited enzyme, 1 = untreated enzyme; activation factor at 5 µM; 96,000 tested, under 10 active;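 active = activation factor of at least 2 at 5 µM in the primary screen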;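 also: 0 = wells with 2.5 mM tranylcypromine and 1 = vehicle-only wells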
# CYP2C9 activ: CYP2C9 (human) activation | P11712 | recombinant CYP2C9, luciferin-H conversion, luminescence; stronger effect = higher value; factor 1 = untreated enzyme, 0 = blocked | activation factor at 5 µM | 96,000 tested, 1.4% active | AID 1024;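 active = activation factor of 2 or more for CYP2C9 at a 5 µM dose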;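 also: 0 = sulfaphenazole-blocked wells and 1 = vehicle-only wells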
# Numbers without * were called inactive; x = not tested or not shown. Most compounds without a hit are left out; they make up all but 27% or so of the library.
SMILES,sEH act,CYP2C9 inh,sEH inhibitor,CYP2C19 inhib,CYP2C19 activ,CYP2C9 activ
Cc1cc(C)n(-c2nc3ccccc3c3nc(C)nn23)n1,x,7,x,-6,1.1,0.9
Cc1ccc(S(=O)(=O)N(CC(=O)N2CCC(C(N)=O)CC2)Cc2ccc(F)cc2)cc1,-7,38,7,30,0.7,0.6
CCOC(=O)CC1=C(C(=O)OCC)C(c2cccnc2)C(C#N)=C(N)O1 (stereo unspecified),12,32,-10,56*,0.4,0.7
CCOC(=O)c1c(C)nc2c(c1-c1ccc(OC)cc1)C(=O)CC(C)(C)C2,31,18,-31,13,0.9,0.8
O=C(CN1CCN(c2ccccc2)CC1)Nc1nccs1,-4,90*,9,70*,0.3,0.1
CCOC(=O)C1CCN(C(=O)c2c(-c3c(F)cccc3Cl)noc2C)CC1,8,28,-9,6,0.9,0.7
COCCn1nnnc1C(c1ccccn1)N1CCN(c2cccc(C)c2C)CC1 (stereo unspecified),-4,x,7,x,x,x
O=C(Cn1c(CN2CCCCC2)nc2ccccc2c1=O)Nc1ccccc1,x,41,x,88*,0.1,0.6
CC(C)(CNc1ccc([N+](=O)[O-])cc1Cl)CNS(C)(=O)=O,0,44,-1,55*,0.5,0.6
CC1=C(C(=O)Nc2ccccc2)C(c2ccco2)NC(=S)N1 (stereo unspecified),7,11,-5,14,0.9,0.9
CCN(CC)CCn1c2ccccc2c2cnc(N)c(C#N)c21,-12,-3,15,-5,1,1
O=C1c2ccccc2C(=O)N1CCSc1n[nH]c(=S)s1,-1,82*,-1,6,0.9,0.2
COc1cccc(NC(=O)Cn2cc3c(n2)CCCCC3)c1,-2,6,1,10,0.9,0.9
COC(=O)c1ccccc1NC(=O)C1CC(=O)N(C2CCCCC2)C1 (stereo unspecified),x,59*,x,66*,0.3,0.4
O=C(CCc1ccccc1)Nc1c(F)cccc1F,4,x,-3,x,x,x
CSC1=C(C#N)C2(CCCC2)C(C#N)=C(N)N1,-4,63*,6,77*,0.2,0.4
O=C(CCNS(=O)(=O)c1cccc2nsnc12)NC1CCN(Cc2ccccc2)CC1,x,1,x,5,1,1
O=C(CCc1nc(-c2ccccc2F)no1)Nc1ccc(Oc2ccccc2)cc1,3,22,-2,8,0.9,0.8
CCCCC1CC(C)(C(=O)CSc2nc3ccccc3s2)OC1=O (stereo unspecified),-2,78*,2,4,1,0.2
O=S(=O)(c1ccc(Oc2ccc(-c3nnco3)cc2)nc1)N1CCC(Cc2ccccc2)CC1,-2,58*,1,15,0.9,0.4
COc1cc(OC)cc(C(=O)Nn2cc(C(=O)N3CCN(C)CC3)c3ccccc3c2=O)c1,-10,58*,9,11,0.9,0.4
CCN(CCNC(=O)C1CCCN(S(=O)(=O)c2cnc[nH]2)C1)c1ccccc1 (stereo unspecified),-41,95*,41,90*,0.1,0.1
Cc1c(NC(=O)C(C)OC(=O)CC2Sc3ccccc3NC2=O)c(=O)n(-c2ccccc2)n1C (stereo unspecified),14,48,-14,1,1,0.5
CCOC(=O)c1sc(NC(=O)CSc2nc(C)cc(-c3ccccc3)n2)c(C#N)c1C,10,46,-8,10,0.9,0.5
CCOc1cccc(C(=O)Nc2ccccc2N2CCN(C(=O)C(C)C)CC2)c1,9,94*,-7,77*,0.2,0.1
SMILES,sEH act,CYP2C9 inh,sEH inhibitor,CYP2C19 inhib,CYP2C19 activ,CYP2C9 activ
N#Cc1c(N2CCN(C(=O)c3ccccc3)CC2)nc(-c2ccccc2)c2c1CCCC2,3,72*,-3,62*,0.4,0.3
COc1cccc(NC(=O)CC2COc3ccccc3O2)c1 (stereo unspecified),-31,24,28,49,0.5,0.8
COc1ccc(CC(=O)Nc2ccc(S(=O)(=O)Nc3ncccn3)cc2)cc1,2,-10,-4,0,1,1.1
CC1(C)CCN(Cc2ccccc2)C1CC#N (stereo unspecified),x,-5,x,60*,0.4,1.1
O=C(Nc1ccccc1)N1CC=C(c2ccc(F)cc2)CC1,-22,30,26,56*,0.4,0.7
COc1cccc(C(c2nnnn2Cc2ccc(F)cc2)N2CCC(C(N)=O)CC2)c1OC (stereo unspecified),6,11,-8,21,0.8,0.9
N#Cc1nc(COc2cccc(Cl)c2)oc1N1CCCC1,0,18,-2,98*,0,0.8
Cc1cc(C)nc(N(C#N)Cc2ccc(Br)cc2)n1,5,6,-2,68*,0.3,0.9
COc1cccc(NC(=O)CCCOc2cc(=O)n(C)c3ccccc23)c1,-2,15,4,64*,0.4,0.8
COc1ccc(Br)cc1/C=N/NC(=O)CNC(=O)/C=C/c1ccccc1,9,28,-8,22,0.8,0.7
CCN(CC)C(=O)CSc1ccccc1N,16,23,-16,49,0.5,0.8
CCc1sc(NS(C)(=O)=O)nc1-c1ccccc1,3,18,-2,10,0.9,0.8
C=CCn1c(=NC(=O)C2CCCCC2)sc2cc(NC(C)=O)ccc21,x,68*,x,15,0.8,0.3
CC(C)C(NC(=O)C12CC3CC(CC(C3)C1)C2)C(=O)O (stereo unspecified),2,5,-3,0,1,0.9
O=S(=O)(N/N=C\C=C\c1ccccc1)c1ccc(Br)cc1,3,97*,-3,48,0.5,0
CCOc1ccccc1OCC(=O)NCc1ccco1,8,-7,-5,65*,0.3,1.1
Cc1c(C(=O)N2CCOCC2)sc2ncnc(N3CCc4ccccc4C3)c12,2,65*,-1,32,0.7,0.3
O=C(CN1CCC(n2nnc3cc(C(F)(F)F)ccc32)CC1)Nc1ccc2c(c1)CCC2,-14,79*,16,54*,0.5,0.2
CCOC(=O)c1ccc(-n2c(N)c(C(=O)NCC3CCCO3)sc2=S)cc1 (stereo unspecified),3,83*,0,18,0.8,0.2
CC(C)C(NS(=O)(=O)c1cccs1)C(=O)N1CCc2ccccc2C1 (stereo unspecified),1,43,-1,79*,0.2,0.6
CCOc1cc(/C=N/NC(=O)COc2ccc(Cl)cc2)ccc1OS(=O)(=O)c1ccccc1,0,37,3,82*,0.2,0.6
CN(CC(=O)O/N=C(\N)c1ccc([N+](=O)[O-])cc1)S(=O)(=O)c1ccc2ccccc2c1,0,-133,-4,10,0.9,2.3*
COc1ccc(-c2cc(N)n(S(=O)(=O)c3ccc(C)cc3)n2)c(OC)c1,22,41,-25,11,0.9,0.6
CC(C)CCn1nnnc1C(c1ccccc1)N1CCN(C)CC1 (stereo unspecified),x,10,x,-4,1,0.9
Cc1cc(/C=N/n2cnnc2)c(C)n1-c1ccc2c(c1)OCO2,-2,88*,2,100*,0,0.1
Fc1ccc(NC(=S)NN=C2CCCCCC2)cc1,-5,8,5,10,0.9,0.9
